Screening results as filed in PubChem.
Rows were chosen to be rich in hits. Some 5.9% of all compounds tested hit in one or more screens of this group.
ALR inh: inhibitors of human ALR sulfhydryl oxidase, primary screen, biochemical, H2O2 detection, HRP-luminol luminescence, single point; FAD-linked sulfhydryl oxidase ALR (Homo sapiens), P55789; purified ALR, DTT oxidation; inhibition, % (concentration not given with the values); hit rate 3.8% among 290,000; AID 485317, 2010;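 active = mean replicate inhibition above about 79%, with every replicate also reaching it, limit read from the data; inconclusive = only one of the two criteria met; inactive = mean below limit and not every replicate reaching it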
Target sequence (P55789 whole entry, looked up): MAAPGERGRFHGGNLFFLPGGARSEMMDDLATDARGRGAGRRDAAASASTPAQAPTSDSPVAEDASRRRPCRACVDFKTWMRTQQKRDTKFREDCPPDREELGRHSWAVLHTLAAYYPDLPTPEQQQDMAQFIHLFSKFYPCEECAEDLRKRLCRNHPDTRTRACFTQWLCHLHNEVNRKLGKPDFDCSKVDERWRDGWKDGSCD
PRMT1 inh: PRMT1 methyltransferase inhibitors, primary screen, biochemical, fluorescence polarization | Protein arginine N-methyltransferase 1 (Homo sapiens), Q99873 | recombinant PRMT1, activity-based probe fluorescence polarization | inhibition, % at 2.79 µM | hit rate 1.3% among 370,000 | AID 652257, 2013;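 active = inhibition above about 21% made by adding two undisclosed values, limit read from the data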
Target sequence (Q99873 whole entry, looked up): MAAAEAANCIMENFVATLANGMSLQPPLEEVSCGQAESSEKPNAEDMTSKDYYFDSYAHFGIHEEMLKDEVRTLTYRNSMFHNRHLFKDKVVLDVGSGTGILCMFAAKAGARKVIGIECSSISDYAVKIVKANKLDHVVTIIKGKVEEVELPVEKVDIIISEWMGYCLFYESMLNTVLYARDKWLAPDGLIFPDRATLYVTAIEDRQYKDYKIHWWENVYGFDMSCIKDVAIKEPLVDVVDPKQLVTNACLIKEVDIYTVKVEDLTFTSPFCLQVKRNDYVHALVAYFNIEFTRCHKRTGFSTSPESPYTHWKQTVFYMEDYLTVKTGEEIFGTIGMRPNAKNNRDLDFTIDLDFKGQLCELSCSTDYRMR
ABHD5 PLIN5 PPI: ABHD5-PLIN5 interaction inhibitors, primary screen, cell lysate, split luciferase complementation, luminescence | Perilipin-5 (Homo sapiens) + 1-acylglycerol-3-phosphate O-acyltransferase ABHD5 (Homo … | Split G. princeps luciferase complementation, 4 h | inhibition, % at 4 µM | hit rate 0.78% among 360,000;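 active = inhibition above the mean inhibition across every tested compound plus 3 SD, cut at about 22% in these data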;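 also: 0% = DMSO only wells and the 100% control is not disclosed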
Rtt109 HAT inh: inhibitors of C. albicans Rtt109/Vps75 HAT, primary screen, biochemical, ThioGlo CoA-SH fluorescence, plate reader. hit rate 0.16% among 330,000. AID 540336, 2011. inhibition, % at 34.9 µM. Histone acetyltransferase RTT109 (Candida albicans (strain SC5314 / ATCC MYA-2876)), …. purified Rtt109/Vps75, 4 h;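 active = inhibition of at least 50% in every replicate; inconclusive = best replicate reaches 50% inhibition but some replicates fall short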
LANA-H2B inh: blockers of LANA interaction with H2A/H2B – biochemical, FP readout, HTS, primary screen; Protein LANA1 (Human herpesvirus 8 type P (isolate GK18)), Q9QR71; cell-free LANA-H2A/H2B peptide, fluorescence polarization; inhibition, % (concentration not given with the values); hit rate 0.6% among 320,000; in the data active = inhibition mostly above about 10%, no sharp cut-off; inactive = mostly below about 6.7%
rCAG binder: binders of r(CAG) RNA repeats, primary screen, biochemical, fluorescence. r(CAG) RNA repeat, TO-PRO-1 dye displacement fluorescence. inhibition, % at 3 µM. hit rate 1.3% among 370,000;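 active = inhibition above the plate cutoff, the mean of all test compounds on that plate plus 3 SD, cut at about 35% in these data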;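 also: 0% = DMSO alone and 100% = 100 µM mitoxantrone as full dye displacement; higher means more dye released from RNA so lower well fluorescence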
ABHD5-PLIN5 conf: ABHD5-PLIN5 interaction inhibitors, confirmation, biochemical, luminescence; shares compounds with ABHD5 PLIN5 PPI; inhibition, % at 4 µM; hit rate 67% among 2,200; AID 651612, 2012; in the data active = inhibition above about 23%;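 also: 0% = DMSO vehicle wells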
HNF4 counter: HNF4 dimerization inhibitors, counter-screen for ABHD5-PLIN5 interaction inhibitor project, biochemical, split-luciferase complementation, luminescence; shares compounds with ABHD5 PLIN5 PPI; inhibition, % at 4 µM; hit rate 77% among 2,200;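 active = mean inhibition across replicate wells exceeding the computed hit threshold, cut at about 13% in these data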;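 also: light from luciferase halves that rejoin when HNF4 fusion proteins dimerize; 0% = DMSO only wells and the 100% control is not given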
* = called active by the depositor.

Results for O=C(Nc1nc2ccccc2[nH]1)NC1CCCCC1 ?
ALR inh: -2.6; PRMT1 inh: -1.3; ABHD5 PLIN5 PPI: 101.7*; Rtt109 HAT inh: -8.5; LANA-H2B inh: -6.4; rCAG binder: 7.4; ABHD5-PLIN5 conf: 3.8; HNF4 counter: 2.9

What do the screens show for `COc1ccc(-c2ncccc2O)cc1`?
ALR inh: 20.8; PRMT1 inh: 1.9; ABHD5 PLIN5 PPI: 4.4; Rtt109 HAT inh: -3.3; LANA-H2B inh: 2.4; rCAG binder: -0.3

How did CO[C@H]([C@H](C)/C=C/N(C)C=O)[C@@H](C)C(O)CC[C@H](C)[C@H](O)[C@H](C)[C@H]1OC(=O)/C=C/C(C)=C/C[C@H](O)C[C@@H]2C=CC[C@@H](C[C@H](OC)[C@@]3(CO3)[C@@H](OC)C[C@@H](OC)[C@@H]1C)O2 (stereo partly drawn) do in these assays?
PRMT1 inh: 5.5

Results for COc1ccc(C=CC(=O)c2ccc3cc(OC)c(OC)cc3c2)cc1OC ?
PRMT1 inh: 2.5; ABHD5 PLIN5 PPI: 41.4*; rCAG binder: 7.3; ABHD5-PLIN5 conf: 41.3*; HNF4 counter: 26.3*

What do the screens show for `CCOC(=O)[C@]12CCCC3=C1N(CCC3)C(=O)[C@@H](CC(=O)NCC1CCCCC1)C2`?
PRMT1 inh: -5.1; rCAG binder: -2.8

How did CCC1CSC(Nc2ccc(C(=O)/C=C/c3ccc(Br)cc3)cc2)=N1 (stereo not drawn) do in these assays?
ALR inh: -10.4; PRMT1 inh: 0.8; ABHD5 PLIN5 PPI: 23.8*; Rtt109 HAT inh: 1.2; LANA-H2B inh: 13.6; rCAG binder: 3.0; ABHD5-PLIN5 conf: 51.9*; HNF4 counter: 38.8*

Results for Cn1c(NCCN2CCCCC2)cc(=O)n(C)c1=O ?
ALR inh: -2.6; PRMT1 inh: 23.6*; ABHD5 PLIN5 PPI: 27.7*; Rtt109 HAT inh: -4.8; LANA-H2B inh: 4.4; rCAG binder: -2.3; ABHD5-PLIN5 conf: -0.8; HNF4 counter: 2.8

What do the screens show for `COc1ccc(/C=C/C(=O)c2ccc(NC3=NCCCS3)cc2)cc1OC`?
ALR inh: 33.2; PRMT1 inh: 0.1; ABHD5 PLIN5 PPI: 36.1*; Rtt109 HAT inh: 4.5; LANA-H2B inh: -4.4; rCAG binder: 8.1; ABHD5-PLIN5 conf: 46.7*; HNF4 counter: 39.9*

Results for CCN(CC)CCC(=O)N1C/C(=C/c2ccccc2)C(=O)/C(=C\c2ccccc2)C1 ?
PRMT1 inh: 0.8; ABHD5 PLIN5 PPI: 96.5*; Rtt109 HAT inh: -2.7; rCAG binder: 3.0; ABHD5-PLIN5 conf: 102.1*; HNF4 counter: 102.7*

What do the screens show for `Cc1ccc2nc(N(CCN(C)C)C(=O)/C=C/c3cccs3)sc2c1`?
PRMT1 inh: 3.8; ABHD5 PLIN5 PPI: 35.0*; Rtt109 HAT inh: -0.5; rCAG binder: -0.6; ABHD5-PLIN5 conf: 17.7; HNF4 counter: 6.0

What do the screens show for `COc1ccc(/C=C2/C(=N)N3N=C(CC(=O)N4CCCC4)SC3=NC2=O)cc1`?
ALR inh: 14.1; PRMT1 inh: 2.0; ABHD5 PLIN5 PPI: 5.0; Rtt109 HAT inh: 17.6; LANA-H2B inh: 1.2; rCAG binder: 16.3

Results for C=CCNC(=S)Nc1ccc(Cl)cc1F ?
ALR inh: -43.3; PRMT1 inh: -0.6; ABHD5 PLIN5 PPI: 5.5; Rtt109 HAT inh: 2.4; LANA-H2B inh: 0.2; rCAG binder: 1.8

Results for COc1ccc(OC)c(NC(=O)Nc2nc(C(N)c3ccccc3Cl)cs2)c1 (stereo not drawn) ?
PRMT1 inh: -1.2; ABHD5 PLIN5 PPI: 2.3; rCAG binder: 7.8

Results for COc1cc(C=CC(=O)c2ccccc2)cc(OC)c1OC ?
PRMT1 inh: 0.5; ABHD5 PLIN5 PPI: 47.9*; rCAG binder: 0.8; ABHD5-PLIN5 conf: 68.4*; HNF4 counter: 49.8*

Results for CCC(=O)N1CCC1(C)C(=O)Nc1cc(-c2ccccc2)nn1C (stereo not drawn) ?
PRMT1 inh: -1.7; ABHD5 PLIN5 PPI: -2.3; rCAG binder: 1.3

What do the screens show for `COc1ccc(-n2c(SCC(=O)N3CCN(c4ccccc4)CC3)nc3c(c2=O)SCC3)cc1`?
PRMT1 inh: 6.9; ABHD5 PLIN5 PPI: 6.7; Rtt109 HAT inh: 13.3; LANA-H2B inh: -3.2; rCAG binder: 9.4

How did Cc1ccc(-c2cc(-c3ccccc3)nc(N(C)N)n2)cc1 do in these assays?
ALR inh: -2.1; PRMT1 inh: 0.0; ABHD5 PLIN5 PPI: 4.6; Rtt109 HAT inh: 3.3; LANA-H2B inh: -5.1; rCAG binder: 2.2

Results for COc1ccc(C=CC(=O)c2ccc(OC)c(OC)c2O)cc1OC ?
PRMT1 inh: -2.7; ABHD5 PLIN5 PPI: 45.8*; Rtt109 HAT inh: -2.5; rCAG binder: 1.9; ABHD5-PLIN5 conf: 55.1*; HNF4 counter: 43.6*

How did CC(C)(C)NC(=O)C(c1ccccc1)n1c(=O)c(-c2ccccc2)nc2ccccc21 (stereo not drawn) do in these assays?
PRMT1 inh: -3.7; ABHD5 PLIN5 PPI: -4.7; rCAG binder: 1.9

How did Oc1ccc(Br)cc1-c1n[nH]c(=S)n1Cc1ccccc1 do in these assays?
PRMT1 inh: 6.3; ABHD5 PLIN5 PPI: -13.3; Rtt109 HAT inh: -0.9; LANA-H2B inh: -1.2; rCAG binder: 15.7

What do the screens show for `COc1ccc(Cl)cc1Nc1nc(-c2sc(NC(=O)c3ccccc3)nc2C)cs1`?
ALR inh: 44.2; LANA-H2B inh: 0.4

How did S=C(NCCCN1CCOCC1)N1CCN(c2nc(-c3ccc(Cl)cc3)cs2)CC1 do in these assays?
ALR inh: -9.8; PRMT1 inh: -0.8; ABHD5 PLIN5 PPI: 32.5*; Rtt109 HAT inh: 5.1; LANA-H2B inh: -2.3; rCAG binder: -2.1; ABHD5-PLIN5 conf: 17.1; HNF4 counter: 2.5

What do the screens show for `C(=N\N(c1ccccc1)c1ccccc1)/c1ccccn1`?
ALR inh: -8.6; PRMT1 inh: 4.0; ABHD5 PLIN5 PPI: -0.5; Rtt109 HAT inh: 5.3; LANA-H2B inh: -0.9; rCAG binder: -2.4

Results for CC(C)(C)C(=O)CSc1ncnc2sc3c(c12)CCC3 ?
ALR inh: 2.1; PRMT1 inh: -3.9; ABHD5 PLIN5 PPI: 1.7; Rtt109 HAT inh: 1.9; LANA-H2B inh: -3.5; rCAG binder: -2.8

Results for COc1ccc(OC)c2sc(Cl)nc12 ?
ALR inh: 1.6; PRMT1 inh: 13.3; ABHD5 PLIN5 PPI: 109.4*; Rtt109 HAT inh: 1.3; LANA-H2B inh: -3.8; rCAG binder: -2.9; ABHD5-PLIN5 conf: 2.9; HNF4 counter: 1.5

How did CC(=O)c1cccc(-c2ccnc3c2CC(C(=O)NCc2ccco2)O3)c1 (stereo not drawn) do in these assays?
PRMT1 inh: 1.9; ABHD5 PLIN5 PPI: 5.0; rCAG binder: 0.5

How did CSc1ccc(/C=C2\C(=N)N3N=C(CC(=O)N4CCOCC4)SC3=NC2=O)cc1 do in these assays?
ALR inh: 6.3; PRMT1 inh: -1.1; ABHD5 PLIN5 PPI: 13.4; Rtt109 HAT inh: 11.4; LANA-H2B inh: -0.5; rCAG binder: 14.0
